Inhibition data for 48 compounds are collected here from ChEMBL document CHEMBL3433997, “St. Jude Leishmania screening dataset” (2016).

What all share (format): functional
Assay [1] has as its target Solute carrier family 2, facilitated glucose transporter member 1 (Homo sapiens) (UniProt P11166). The assay is described as follows: ST_JUDE_LEISH: Cytotoxicity at 2uM final concentration against transgenic Leishmania Mexicana promastigotes LmGLUT1 that are glucose transport deficient and complemented with the human glucose transporter GLUT1. Activity is measured by DNA content using SYBR green in vitro.

For assay [2], the target named is Hexose transporter 1 (Plasmodium falciparum) (UniProt O97467). The assay can be described thus: ST_JUDE_LEISH: Cytotoxicity at 2uM final concentration against transgenic Leishmania Mexicana promastigotes LmPfHT that are glucose transport deficient and complemented with the Plasmodium falciparum hexose transporter. Activity is measured by DNA content using SYBR green in vitro.

The target in assay [3] is Glucose transporter (Leishmania mexicana) (UniProt O61059). The assay is described as follows: ST_JUDE_LEISH: Cytotoxicity at 2uM final concentration against transgenic Leishmania Mexicana promastigotes LmGT2 that are glucose transport deficient and complemented with the L. Mexicana glucose transporter 2. Activity is measured by DNA content using SYBR green in vitro.

Solute carrier family 2, facilitated glucose transporter member 1 (Homo sapiens), sequence (P11166 whole entry): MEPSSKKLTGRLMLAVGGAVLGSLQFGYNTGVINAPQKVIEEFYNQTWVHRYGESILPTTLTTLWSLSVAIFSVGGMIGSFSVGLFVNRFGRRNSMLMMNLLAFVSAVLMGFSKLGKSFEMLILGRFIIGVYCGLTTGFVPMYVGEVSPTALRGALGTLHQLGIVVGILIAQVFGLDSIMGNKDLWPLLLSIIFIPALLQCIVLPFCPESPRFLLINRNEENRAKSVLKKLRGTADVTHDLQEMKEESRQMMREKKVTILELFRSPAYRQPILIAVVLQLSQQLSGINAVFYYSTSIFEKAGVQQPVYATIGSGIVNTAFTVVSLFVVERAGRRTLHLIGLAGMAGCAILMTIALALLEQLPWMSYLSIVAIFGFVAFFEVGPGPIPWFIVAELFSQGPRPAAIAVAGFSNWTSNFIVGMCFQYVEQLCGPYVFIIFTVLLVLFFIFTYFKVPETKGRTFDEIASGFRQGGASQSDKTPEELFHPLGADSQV

As for `O=C(Cc1c[nH]cn1)Nc1cccc(-c2ccc(-c3nc4cc(F)ccc4[nH]3)cc2)c1`, the inhibition (as a rule, the drop in the measured response relative to a control, in per cent) in assay [1] was 9.26%; in assay [2], 10.1%; in assay [3], 7.18%.
Consider `CCN(CCNS(C)(=O)=O)c1ccc(N)c(C)c1`, for which the inhibition in assay [1] was determined as 1.65%; in assay [2], 1.06%; in assay [3], 1.72%.
As for `C=C[C@]1(C)C[C@@H](OC(=O)c2n[nH]c3ccccc3c2=O)[C@]2(C)[C@H](C)CC[C@]3(CCC(=O)[C@H]32)[C@@H](C)[C@@H]1O`, the inhibition in assay [1] is 5.34%; in assay [2] it was 0.28%; in assay [3], -0.71%.
Regarding `NCc1ccc(CNCc2cccc(-c3cccc(-c4nc5ccccc5[nH]4)c3)c2)cc1`, the values for the inhibition in assay [1], in assay [2] and in assay [3] were 1.02%, -3.61% and 3.76%, respectively.
On the same counts, the results for `Cc1cc(NC(=O)Nc2ccc(C(C)(C)C)cc2)c2ccccc2n1` are 1.18%, 3.8% and -3.31%.
The like results for `CC(=NNC(S)=NCc1ccco1)c1ccccn1` were, in that order, 1.7%, 1.81% and 1.16%.
`Cc1ccc(-c2nnc(Nc3ccc(OCC(N)=O)cc3)c3ccccc23)cc1S(=O)(=O)NCC1CCCO1` (centres undefined): the results for the inhibition in assay [1], in assay [2] and in assay [3] were 1.11%, 3.81% and 2%, respectively.
The like results for `COc1ccc(C2CCC(NCCCCNC(=O)c3ccc(NC(=O)c4ccc(Cl)cc4)cc3)CC2)cc1` (centres undefined) were, in that order, 1.37%, 4.07% and 4.39%.
The like results for `Cc1cccc2nc(O)c([N+](=O)[O-])c(O)c12` were, in that order, 2.09%, 1.72% and 2.14%.
The like results for `Cc1cccc2nc(-c3ccc(-c4cccc(CNCc5ccccc5)c4)s3)[nH]c12` were, in that order, -1.26%, -0.6% and -0.69%.
As for `CC1=C(C(=O)Nc2ccccc2)C(c2ccc([N+](=O)[O-])cc2)n2ncc(C(=O)Nc3ccccc3)c2N1` (centres undefined), the figures for the inhibition in assay [1], in assay [2] and in assay [3] were 14.2%, 6.94% and 5.18%, respectively.
On the same counts, the results for `O=C(Nc1ccccc1Oc1ccccc1)NC1CCN(c2ccnc3cc(Cl)ccc23)C1` (centres undefined) are 3.65%, 4.63% and 3.25%.
The like results for `O=C(Nc1ccc(C(F)(F)F)cc1)c1ccc(S(=O)(=O)NC2CCN(Cc3ccccc3)C2)cc1` (centres undefined) were, in that order, 5.58%, 5.18% and 2.71%.
The like results for `O=C(CC1SC(N2N=C(c3cccs3)CC2c2ccccc2)=NC1=O)Nc1ccccc1F` (centres undefined) were, in that order, 14.2%, 11.5% and 3.51%.
Take `CC1(C)[C@H]2CC[C@@H](CNc3nc(NCC(=O)Nc4ccc5ccccc5c4)nc(N4CCC(N5CCCC5)CC4)n3)[C@@H]1C2`: the inhibition in assay [1] is 0.95%; in assay [2], 2.52%; in assay [3], 2.89%.
On the same counts, the results for `N#Cc1ccc(N/C(=N\c2ccccc2Br)N(C2CCCCC2)C2CCCCC2)c(O)c1` are 6.11%, 4.65% and 5.56%.
On the same counts, the results for `Cc1noc(C)c1-c1cccc(CNCc2ccc(-c3ccc(-c4nc5cc(C(F)(F)F)ccc5[nH]4)s3)cc2)c1` are 3.88%, 3.12% and 0.04%.
Turning to `CC(=O)Nc1ccc(C(=O)N2CCN(c3ccnc4cc(Cl)ccc34)CC2)cc1`, the inhibition in assay [1] is 1.26%; in assay [2] it was -0.89%; in assay [3], -0.23%.
On the same counts, the results for `COc1cc(Cc2cnc(N)nc2N)ccc1OCc1ccc(-c2csnn2)cc1` are 9.75%, 9.64% and 11.7%.
With `COc1ccc2nccc([C@@H](O)CN3CCC(NCc4ccc5scnc5c4)CC3)c2c1`, the inhibition in assay [1] was 3.81%; in assay [2], 2.6%; in assay [3] it was 3.04%.
Turning to `CC(=O)Nc1nc(C(=O)Nc2ccc(-c3ccc(-c4nc5ccccc5[nH]4)cc3)cc2)cs1`, the inhibition was determined as 4.03% in assay [1], 2.54% in assay [2] and 3.01% in assay [3].
The like results for `O=C(Nc1ccc(F)c(C(F)(F)F)c1)NC1CCN(CCCCCNC(=O)C2CC2c2ccc(Cl)c(Cl)c2)CC1` (centres undefined) were, in that order, 4.2%, 3.79% and 4.44%.
The like results for `COc1cc(Nc2ccnc3ccc(C(F)(F)F)cc23)cc(OC)c1OC` were, in that order, 18.2%, 23.1% and 12.6%.
On the same counts, the results for `O=C(NCc1ccccc1)Nc1ccc(-c2cccc(-c3nc4cc(C(F)(F)F)ccc4[nH]3)c2)cc1` are -0.99%, -0.18% and -1.23%.
For `Cc1n[nH]c2cc(F)c(-c3cc(OC[C@@H](N)Cc4ccccc4)cnc3-c3ccoc3)cc12`, the inhibition in assay [1] was found to be 10.8%; in assay [2] it was 16.1%; in assay [3] it was 6.42%.
On the same counts, the results for `COc1ccc2c(c1)C(C)(CCCN(C)C)C(=O)N2C` (centres undefined) are 1.02%, 1.36% and 2.15%.
On the same counts, the results for `Cc1ccc2nc(C)cc(N/N=C/c3cccc([N+](=O)[O-])c3)c2c1` are 4.41%, 4.99% and 1.37%.
As for `CCCCN(CCCC)CCCCCCNc1c2ccccc2nc2ccccc12`, the inhibition stood at 28% in assay [1], 22.7% in assay [2] and 18.2% in assay [3].
On the same counts, the results for `Cc1cccc2nc(-c3ccc(-c4cccc(NCc5cn6cccnc6n5)c4)cc3)[nH]c12` are 2.03%, 0.59% and -2.51%.
The like results for `CC(=O)Nc1cccc(C(=O)Nc2nc3ccc(-c4cc(=O)[nH]c(Nc5ccccc5Cl)n4)cc3[nH]2)c1` were, in that order, 4.21%, 2.23% and 5.36%.
The like results for `CCOCc1cn(CC(=O)c2ccc(-c3ccccc3)cc2)c(C)nc1=N` were, in that order, -1.07%, -0.82% and -0.84%.
As to `CC1CN(c2cnn(Cc3ccc(NC(=O)Nc4ccc(-c5ccccc5)cc4)cc3)c(=O)c2Cl)CC(C)N1` (centres undefined), the values for the inhibition in assay [1], in assay [2] and in assay [3] were 1.43%, 0.34% and -1.78%, respectively.
The like results for `COc1ccc2nccc([C@@H](O)CN3CCC(NCCOc4ccccc4C#N)CC3)c2c1` were, in that order, 4.87%, 2.43% and 6.46%.
On the same counts, the results for `CCc1n[nH]c(C(=O)NC2CCN(CC3(c4ccc(OC)cc4)CCCCC3)CC2)c1C` are 3.43%, 2.97% and 1.81%.
On the same counts, the results for `CCCCCCN1CCN(Cc2cccc(NC(=O)c3ccc(Cl)c(Cl)c3)c2)CC1` are 5.8%, 6.59% and 4.85%.
With `CC(=O)Nc1ccc(C(=O)Nc2cccc(-c3ccc(-c4nc5cccc(C)c5[nH]4)cc3)c2)cn1`, the inhibition in assay [1] came to 4.86%; in assay [2] it was 4.51%; in assay [3] it was 4.91%.
The like results for `CCn1c(-c2nonc2N)nc2c(-c3ccccc3)ncc(OCCCNCCCN3CCOCC3)c21` were, in that order, 2.58%, 1.32% and 0.55%.
On the same counts, the results for `CC(C)[C@H](NC(=O)c1c(F)cccc1F)C(=O)Nc1ccc(Cc2nc3ccccc3s2)cc1` are 4.82%, 4.54% and 4.17%.
On the same counts, the results for `NC1CCN(Cc2cccc(-c3ccc(-c4nc5ccccc5[nH]4)cc3)c2)C1` (centres undefined) are -1.1%, 2.18% and 1.99%.
As for `CCCN(CCC)C(C)CCC(C)Nc1c2ccc(Cl)cc2nc2ccc(OC)cc12` (centres undefined), the inhibition in assay [1] worked out at 1.91%; in assay [2], 2.78%; in assay [3], 2.82%.
As to `O=C(N[C@H]1CCN(Cc2ccc(OCCN3CCNCC3)c(Br)c2)C1)c1ccc(Cl)c(Cl)c1`, the figures for the inhibition in assay [1], in assay [2] and in assay [3] were 0.35%, 0.16% and 1.51%, respectively.
On the same counts, the results for `CC1(CCN2CCC(c3c[nH]c4cnccc34)CC2)CCCc2c(Br)cccc2C1=O` (centres undefined) are 54.7%, 25.4% and 95.5%.
The like results for `CC(Oc1cc(-n2cnc3ccc(NC(=O)CCN4CCCCC4)cc32)sc1C(N)=O)c1ccccc1Cl` (centres undefined) were, in that order, 16.8%, 9.84% and 6.83%.
Consider `Cc1ccc2[nH]c(C)cc(=NN=Cc3ccc(Cl)cc3)c2c1`, for which the inhibition in assay [1] was -0.11%; in assay [2], 0.61%; in assay [3], -1.26%.
On the same counts, the results for `c1ccc(CNCc2cccc(-c3ccc(-c4nc5ccccc5[nH]4)cc3)c2)cc1` are 6.45%, 4.96% and 7.51%.
The like results for `CC(C)(C)c1ccc(CNC(=O)c2cc(CNC3CCNCC3)ccc2O)cc1` were, in that order, 1.45%, 1.01% and 0.22%.
On the same counts, the results for `CCC1CCCCN1S(=O)(=O)c1ccc(OC)c(N2CCN(C(=O)C(Cl)(Cl)Cl)CC2)c1` (centres undefined) are 4.89%, 6.41% and 6.44%.
For `CC(C)(C)c1ccc(C(=O)N2CCC3(CC2)C(=O)N(CC(=O)NCC2CCCO2)CN3c2ccccc2)cc1` (centres undefined), the inhibition in assay [1] was 0.44%; in assay [2] it was 4.61%; in assay [3], 0.02%.
